Among all 5,500 compounds or so, about 2,000 (36%) were called active. Roughly 18% stayed inconclusive and do not appear here. Cut-off read from the data, not from the text of the source: active = normalized growth mostly below about 0.91 (no sharp cut-off); inconclusive = no clear call, values can overlap the other calls; inactive = mostly above about 0.92. The list shows a part of the results.
Assay: chemical genetic growth profiling, strain panel (AID 1159580);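 note: tested at 20 µM; growth read once vehicle control cultures reached saturation at 30 °C; 1 = growth at the plate median or of vehicle wells; lower values mean less growth of the strain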
Conditions: growth OD

Measured: normalized growth

CCCCC/C=C\C/C=C\C/C=C\C/C=C\CCCC(=O)O
inactive: S. cerevisiae deletion strains, locus YJR043C, strain POL32, active compounds read low 0.975 | S. cerevisiae deletion strains, locus YJR075W, strain HOC1, active compounds read low 0.968 | S. cerevisiae deletion strains, locus YKL009W, strain mrt4, active compounds read low 0.982 | S. cerevisiae deletion strains, locus YKL068W, active compounds read low 0.973 | S. cerevisiae deletion strains, locus YKL085W, strain MDH1 (second series), active compounds read low 0.958 | S. cerevisiae deletion strains, locus YKL085W, strain MDH1, active compounds read low 0.958 | S. cerevisiae deletion strains, locus YKL160W, strain elf1, active compounds read low 0.98 | S. cerevisiae deletion strains, locus YKL190W, strain CNB1, active compounds read low 0.987 | S. cerevisiae deletion strains, locus YKR026C, strain gcn3, active compounds read low 0.944 | S. cerevisiae deletion strains, locus YKR091W, strain srl3, active compounds read low 0.967 | S. cerevisiae deletion strains, locus YLL001W, strain dnm1, active compounds read low 0.96 | S. cerevisiae deletion strains, locus YLL026W, active compounds read low 0.976 | S. cerevisiae deletion strains, locus YLL041C, strain sdh2, active compounds read low 0.975 | S. cerevisiae deletion strains, locus YLR027C, strain aat2, active compounds read low 0.978 | S. cerevisiae deletion strains, locus YLR039C, strain RIC1, active compounds read low 0.686 | S. cerevisiae deletion strains, locus YLR058C, strain SHM2, active compounds read low 0.972 | S. cerevisiae deletion strains, locus YLR102C, strain apc9, active compounds read low 0.971 | S. cerevisiae deletion strains, locus YLR221C, strain rsa3, active compounds read low 0.972 | S. cerevisiae deletion strains, locus YLR258W, strain gsy2, active compounds read low 0.966 | S. cerevisiae deletion strains, locus YLR262C, strain YPT6, active compounds read low 0.719 | S. cerevisiae deletion strains, locus YLR268W, strain sec22, active compounds read low 1.01 | S. cerevisiae deletion strains, locus YLR320W, strain mms22, active compounds read low 0.884 | S. cerevisiae deletion strains, locus YLR330W, strain CHS5, active compounds read low 0.984 | S. cerevisiae deletion strains, locus YLR342W, strain FKS1 (second series), active compounds read low 0.942 | S. cerevisiae deletion strains, locus YLR342W, strain FKS1, active compounds read low 0.969 | S. cerevisiae deletion strains, locus YLR357W, strain rsc2, active compounds read low 0.935 | S. cerevisiae deletion strains, locus YLR370C, strain arc18, active compounds read low 0.964 | S. cerevisiae deletion strains, locus YLR371W, strain rom2, active compounds read low 0.975 | S. cerevisiae deletion strains, locus YLR384C, strain iki3, active compounds read low 0.982 | S. cerevisiae deletion strains, locus YLR418C, strain cdc73, active compounds read low 0.953 | S. cerevisiae deletion strains, locus YML016C, strain PPZ1, active compounds read low 1 | S. cerevisiae deletion strains, locus YML032C, strain rad52, active compounds read low 0.967 | S. cerevisiae deletion strains, locus YML120C, strain ndi1, active compounds read low 0.986 | S. cerevisiae deletion strains, locus YML124C, strain tub3, active compounds read low 0.983 | S. cerevisiae deletion strains, locus YMR058W, strain fet3, active compounds read low 0.919 | S. cerevisiae deletion strains, locus YMR078C, strain ctf18, active compounds read low 0.964 | S. cerevisiae deletion strains, locus YMR125W, strain sto1, active compounds read low 0.977 | S. cerevisiae deletion strains, locus YMR129W, active compounds read low 0.977 | S. cerevisiae deletion strains, locus YMR205C, strain PFK2, active compounds read low 0.919 | S. cerevisiae deletion strains, locus YMR223W, strain ubp8, active compounds read low 0.953 | S. cerevisiae deletion strains, locus YMR231W, strain pep5, active compounds read low 0.974 | S. cerevisiae deletion strains, locus YMR263W, strain SAP30, active compounds read low 1 | S. cerevisiae deletion strains, locus YMR307W, strain GAS1, active compounds read low 0.966 | S. cerevisiae deletion strains, locus YNL067W, strain RPL9B, active compounds read low 0.987 | S. cerevisiae deletion strains, locus YNL128W, strain TEP1, active compounds read low 0.995 | S. cerevisiae deletion strains, locus YNL153C, strain GIM3, active compounds read low 1 | S. cerevisiae deletion strains, locus YNL209W, strain ssb2, active compounds read low 0.983 | S. cerevisiae deletion strains, locus YNL233W, strain BNI4, active compounds read low 0.981 | S. cerevisiae deletion strains, locus YNL248C, strain rpa49, active compounds read low 0.972 | S. cerevisiae deletion strains, locus YNL250W, strain rad50, active compounds read low 0.924 | S. cerevisiae deletion strains, locus YNL271C, strain bni1, active compounds read low 0.973 | S. cerevisiae deletion strains, locus YNL298W, strain CLA4, active compounds read low 0.956 | S. cerevisiae deletion strains, locus YNL322C, strain KRE1 (second series), active compounds read low 0.996 | S. cerevisiae deletion strains, locus YNL322C, strain KRE1, active compounds read low 0.986 | S. cerevisiae deletion strains, locus YNR049C, strain mso1, active compounds read low 0.971 | S. cerevisiae deletion strains, locus YNR052C, strain pop2, active compounds read low 0.977 | S. cerevisiae deletion strains, locus YOL006C, strain TOP1, active compounds read low 0.836 | S. cerevisiae deletion strains, locus YOL012C, strain htz1 0.8 | S. cerevisiae deletion strains, locus YOL147C, strain pex11, active compounds read low 0.987 | S. cerevisiae deletion strains, locus YOR001W, strain rrp6, active compounds read low 0.971 | S. cerevisiae deletion strains, locus YOR061W, strain CKA2, active compounds read low 0.986 | S. cerevisiae deletion strains, locus YOR069W, strain VPS5, active compounds read low 0.99 | S. cerevisiae deletion strains, locus YOR070C, strain gyp1, active compounds read low 0.98 | S. cerevisiae deletion strains, locus YOR080W, strain dia2, active compounds read low 0.97 | S. cerevisiae deletion strains, locus YOR083W, strain WHI5, active compounds read low 0.996 | S. cerevisiae deletion strains, locus YOR106W, strain vam3, active compounds read low 0.978 | S. cerevisiae deletion strains, locus YOR136W, strain idh2, active compounds read low 0.965 | S. cerevisiae deletion strains, locus YOR144C, strain elg1, active compounds read low 0.986 | S. cerevisiae deletion strains, locus YOR184W, strain ser1, active compounds read low 0.895 | S. cerevisiae deletion strains, locus YOR265W, strain rbl2, active compounds read low 0.978 | S. cerevisiae deletion strains, locus YOR270C, strain vph1, active compounds read low 0.924 | S. cerevisiae deletion strains, locus YOR290C, strain snf2, active compounds read low 0.89 | S. cerevisiae deletion strains, locus YOR316C, strain cot1, active compounds read low 0.982 | S. cerevisiae deletion strains, locus YPL051W, strain arl3, active compounds read low 0.985 | S. cerevisiae deletion strains, locus YPL055C, strain LGE1, active compounds read low 0.972 | S. cerevisiae deletion strains, locus YPL078C, strain atp4, active compounds read low 0.967 | S. cerevisiae deletion strains, locus YPL106C, strain sse1, active compounds read low 0.931 | S. cerevisiae deletion strains, locus YPL240C, strain hsp82, active compounds read low 0.978 | S. cerevisiae deletion strains, locus YPL241C, strain CIN2, active compounds read low 0.986 | S. cerevisiae deletion strains, locus YPR119W, strain clb2, active compounds read low 0.969 | S. cerevisiae deletion strains, locus YPR141C, strain kar3, active compounds read low 0.975 | S. cerevisiae deletion strains, locus YPR163C, strain tif3, active compounds read low 0.965 | S. cerevisiae deletion strains, locus YPR167C, strain met16, active compounds read low 0.986 | S. cerevisiae deletion strains, strain wtn01, active compounds read low 0.972 | S. cerevisiae strains, strain wild type, active compounds read low 0.976
active: S. cerevisiae deletion strains, locus YKR001C, strain vps1, active compounds read low 0.857 | S. cerevisiae deletion strains, locus YLR262C, strain YPT6 (second series), active compounds read low 0.856 | S. cerevisiae deletion strains, locus YNL071W, strain lat1, active compounds read low 0.857 | S. cerevisiae deletion strains, locus YNL307C, strain MCK1, active compounds read low 0.733

— PubChem BioAssay AID1159580 (chemical genetic matrix, 2015)
